“And” between values parts separate entries of the source, which are not always exact repeats. Equal values may be shown once.
assay: JC-1 mitochondrial signal, unstimulated MM1S myeloma – cell-based, JC-1 fluorescence, 24 h, 100 nL compound, profiling panel (AID 1170); details: MM1S mitochondrial potential, higher = more signal; note: test concentration not given here

Compound	z-score
CC(=O)OC[C@H]1O[C@H](C#CC(C)(C)C)C=C[C@@H]1OC(C)=O	0.085
COc1ccc(O[C@H]2C=C[C@@H](c3ccccc3)O[C@@H]2COC(=O)CCC(C)=NO[C@H](C)c2cn([C@H](CO)Cc3ccccc3)nn2)cc1	-0.704 and 0.182
CCCC[C@@H]1CN2[C@H](c3ccc(Br)cc3)[C@@H](C)CC[C@H]2C(=O)O1	-1.19 and 1.26
CC(CO)N1C(=O)[C@@H]2C3C(=O)OCCC=C[C@H]3OC23C=CCN(C(C)(C)C)C(=O)[C@@H]13 (stereo partly specified)	0.157 and -0.365
C=CCN(C(=O)C1N(CCOCCO)C(=O)C2C(C(=O)O)C3C=CC21O3)C(C)(C)C (stereo unspecified)	1.93 and 0.501
C[C@@H](ON=C1[C@H]2CCn3c(=O)n(-c4ccccc4)c(=O)n3[C@H]2[C@H](O)[C@@H]2O[C@H]12)c1cn([C@H](CO)Cc2ccccc2)nn1	-0.00977
CO[C@H]1COC(=O)CC=C[C@H](C)[C@H](OC)COC(=O)[C@@H](C)COC(=O)CC=C[C@@H]1C	0.688 and 0.438
COC(=O)[C@H](C)NC(=O)CCC1CC(OC(=O)NCCc2ccc(F)cc2)CC2(CCCC(COC(=O)NCCCN3CCCC3=O)O2)O1 (stereo partly specified)	0.0394
CCOC(=O)[C@@H]1CC2O[C@]23C[C@@H]1C(=O)N1CCC[C@@H]1[C@H]3O[Si](C)(C)C(C)(C)C (stereo partly specified)	0.781 and -1.86
C[C@@H]1CC[C@H]2C(=O)O[C@H](CN=[N+]=[N-])CN2[C@H]1c1ccc(Br)cc1	-1.02 and 0.242
O=c1n(-c2ccccc2)c(=O)n2n1CC[C@@H]1C(=NOC[C@@H](O)COCc3ccco3)[C@H]3O[C@H]3[C@@H](O)[C@@H]12	0.181 and -0.00804

Source: PubChem BioAssay
